# Measured values from PubChem BioAssay (NCATS).
# Several values for one entry are separate records, joined by “and”; a condition that tells them apart may be missing. Identical values can stand only once. Inconclusive results are not listed. Unmarked numbers belong to inactive results. The call rests on the fitted dose curve; in most records, active means well fitted curve in the direction sought with a large enough effect; inconclusive means small, poorly fitted or top-dose-only effect, or another doubt; inactive means no such curve, though single readings can be large or run the other way.
# Experiment: qHTS Assay for Identifying Gametocytocidal Compounds (AID 743244);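 further: actives lower the fluorescent signal which means gametocytes are killed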
# Details: P. falciparum 3D7 stage III-V gametocytes, alamarBlue, 72 h; max response: stronger effect = lower value
# Summary of the method: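 Stage III–V gametocytes of P. falciparum 3D7 were seeded at 20,000 cells/well onto pre-dispensed compounds. After 72 h, 37 °C, 5% CO2, alamarBlue was added for another 24 h.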
# On the % scale 0 is the no-effect control and ±100 the full control effect.
row,Compound,max response
1,OCCOCCN1CCN(C2=Nc3ccccc3Sc3ccccc32)CC1,-0.0618%
2,C#C[C@]1(OC(C)=O)CC[C@H]2[C@@H]3CCC4=C/C(=N/O)CC[C@@H]4[C@H]3CC[C@@]21CC,-2.23%
3,CC(=O)Nc1ncc([N+](=O)[O-])s1,-10.1%
4,CCOC(=O)Nc1ccc2c(c1)N(C(=O)CCN1CCOCC1)c1ccccc1S2,12.1%
5,Cc1cc(-c2ccccc2)nnc1NCCN1CCOCC1,-0.774% and -9.14%
6,O=C(O)P(=O)(O)O,10.4%
7,CC(C)n1c(/C=C/[C@@H](O)C[C@@H](O)CC(=O)O)c(-c2ccc(F)cc2)c2ccccc21,-9.47%
8,Oc1ccccc1C=NCc1ccccc1,0.984%
9,COc1ccccc1N1CCN(CCCCNC(=O)c2ccc(-c3ccc(C(C)=O)cc3)cc2)CC1,3.48%
10,COc1ccc(S(=O)(=O)N2c3ccc(Cl)cc3[C@@](O)(c3ccccc3Cl)[C@H]2C(=O)N2CCC[C@@H]2C(N)=O)cc1OC,20.2%
11,CC(=O)Nc1ccc(CC(=O)O)cc1,7.88%
12,FC(F)(F)C(F)(F)C(F)(F)C(F)(F)C(F)(F)C(F)(F)C(F)(F)C(F)(F)Br,5.68%
13,CCOC(=O)C(C#N)=C(c1ccccc1)c1ccccc1,-6.54%
14,COc1ccc(CN(CCN(C)C)c2ncccn2)cc1,-8.37%
15,CN(Cc1ccc(C(C)(C)C)cc1)Cc1cccc2ccccc12,18.1% and -10.3%
